Ba/F3 V617F tox = loss of viability in JAK2V617F-driven Ba/F3 cells; Ba/F3 EpoR-JAK2V617F viability, ATP luminescence; inhibition, % at 5.6 µM; actives 1.1% (n = 220,000); AID 1446;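 active = inhibition above the campaign mean plus 3 SD over all tested compounds, cut at about 24% in these data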;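 note: cytokine-independent growth of Ba/F3 cells driven by EpoR plus mutant JAK2; 0% = DMSO-treated cells and 100% = JAK inhibitor I control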
KLF5 inh = suppresses KLF5 promoter-driven expression. DLD-1 KLF5 promoter-luciferase reporter, luminescence. inhibition, % at 5 µM. actives 0.23% (n = 290,000). AID 1700;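 active = inhibition above a per-plate limit of that plate's mean compound inhibition plus 3 SD, cut at about 60% in these data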;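 note: 0% = DMSO wells and 100% = LY294002 at 200 µM; higher means less KLF5 promoter-driven luciferase light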
aSyn UTR inh = MLPCN primary screen, SNCA 5' untranslated region. alpha-synuclein 5'UTR reporter, inhibitor activity. inhibition, % (tested at 7.5 µM). actives 0.82% (n = 300,000). AID 1813; in the data active = inhibition above about 60%;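 note: H4 neuroglioblastoma cells stably carrying SNCA 5'UTR luciferase fusion; 0% = DMSO wells and 100% = positive control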
BaF3 parental = parental Ba/F3 viability inhibition as JAK2V617F counter-screen; inhibition, % at 5.6 µM; actives 1.1% (n = 220,000); AID 1486; CellTiter-Glo ATP luminescence;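 active = inhibition above a per-campaign cutoff, the mean inhibition of all tested compounds plus 3 SD, cut at about 27% in these data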;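 note: 0% = DMSO wells and 100% = JAK Inhibitor I control wells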
IEC-6 cytotox = counter-screen for KLF5 inhibitors: cytotoxicity in IEC-6 cells. IEC-6 cytotoxicity, luminescence viability. inhibition, % at 5 µM. actives 0.78% (n = 290,000); in the data active = inhibition above about 22%;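 note: 0% = plate median of test compound wells and 100% = cytotoxic reference compound wells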
APP 5UTR inh = APP translation inhibition | SH-SY5Y APP 5'UTR-luciferase reporter, luminescence | inhibition, % at 2 µM | actives 0.82% (n = 190,000) | AID 1285;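 active = inhibition above a set limit, derived from the sample mean plus 3 SD, cut at about 45% in these data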
* hit, by the source's call; ? = inconclusive; · = no result given. Rows were chosen to be rich in hits. Some 2.1% of all compounds tested hit in one or more screens of this group.

SMILES	Ba/F3 V617F tox	KLF5 inh	aSyn UTR inh	BaF3 parental	IEC-6 cytotox	APP 5UTR inh
CCN(CC)c1ccc(/C=N/NC(=O)c2cccc(S(=O)(=O)N3CCOCC3)c2)c(O)c1	0	13	129*	2	2	60*
COc1cc(NCCCCCCCN)c2ncccc2c1	50*	-13	1	37*	11	-8
Fc1cccc(NCCc2c[nH]c3ccccc23)n1	·	-28	-101	·	-2	·
Cc1oc2c(c(=O)c1C)C(=O)CC(c1ccccc1)C2 (centres undefined)	-2	-30	9	5	1	6
COC(CNC(=O)C1CC(=O)N(CCc2ccc(C)cc2)C1)OC (centres undefined)	·	-34	-11	·	-6	·
CN(C)CCCN(C(=O)CCc1ccccc1)c1nc2ccc(Cl)cc2s1	0	-16	109*	7	3	10
Cc1ccc(NC(=S)N=Nc2c(O)n(C)c3ccc(S(=O)(=O)N4CCOCC4)cc23)cc1	2	7	75*	7	5	69*
Cc1cc(C)n(C(C)CC(=O)Nc2ccc3c(c2)OCO3)n1 (centres undefined)	·	-26	-16	·	-6	·
CC(=O)Nc1ccc(S(=O)(=O)N(CCO)Cc2ccccc2)cc1	0	-24	2	5	-6	8
O=C(OCCN1CCCCC1)c1ccccc1Cl	-2	4	8	4	8	7
COc1ccc(C(NC(C)=O)c2cc(Cl)c3cccnc3c2O)cc1OC (centres undefined)	4	-35	46	10	-4	50*
COc1ccc(OC)c(Nc2ncnc3ccc(Br)cc23)c1	·	14	18	·	5	·
Cc1cccc2cc(/C=N/NC(=O)c3ccncc3)c(Cl)nc12	-2	-7	4	-4	8	·
C#CC[N+](CC)(CC)CC#Cc1ccccc1	59*	7	-7	62*	1	·
COc1ccc(C)cc1NC(=O)c1ccc(S(=O)(=O)N2CCCCC2)cc1	·	1	10	·	-1	·
Cc1ccc(S(=O)(=O)Nc2ccc3c(c2)OCCO3)cc1	0	-8	-9	4	-4	-6
Cc1ccccc1-c1noc(-c2ccccc2C(=O)NCC2CCCO2)n1 (centres undefined)	0	9	·	62*	0	·
O=C(CN1C(=O)c2ccccc2S1(=O)=O)c1ccc(OC(F)F)cc1	·	3	86*	·	-9	·
CCCNC(=O)c1ccc2c(=O)c(O)c(-c3ccsc3)[nH]c2c1	·	·	87*	·	·	·
C[n+]1c2n(c3ccccc31)N=C(c1ccc(Cl)cc1)CS2	78*	-2	-29	67*	-1	-4
C/C(N)=C(/C#N)C(=O)COC(=O)CSc1ccccc1	3	-1	19	4	1	-11
Cc1nc(C(C)N(C)Cc2nc(-c3ccc4c(c3)OCO4)no2)c(C)s1 (centres undefined)	-3	-55	-53	6	-3	-2
COCCCNC(=O)c1ccc2c(=O)n(Cc3ccc(Cl)cc3)c(=S)[nH]c2c1	·	-27	11	·	2	·
CCOC(=O)c1cccc(NC(=O)Nc2ccc(OCC)cc2)c1	4	-19	56	4	-1	-16
c1cncc(CSc2ccc(-c3cccs3)nn2)c1	6	-59	-110	46*	11	-50
SMILES	Ba/F3 V617F tox	KLF5 inh	aSyn UTR inh	BaF3 parental	IEC-6 cytotox	APP 5UTR inh
CCOC(=O)c1c(-c2ccc(-c3ccccc3)cc2)csc1NC(=O)CNCCN(C)C	·	-10	101*	·	6	·
Cc1ccccc1N=Nc1ccc(O)c2ncccc12	3	-6	?	1	-2	77*
COc1ccc(OC)c(S(=O)(=O)Nc2cc(OC)c(Cl)cc2OC)c1	-1	-18	-6	3	-9	7
Cc1cccc(NC(=S)/N=C(\N)Nc2nc(C)c3ccc(C)cc3n2)c1	34*	-111	-15	39*	5	-24
CC1(C)OC(=O)C(=NNc2ccc(O)cc2)C(=O)O1	36*	-37	·	53*	0	9
CCC(Cc1ccccc1)NC(=O)CCNS(=O)(=O)c1cc(Br)cnc1N (centres undefined)	·	-29	15	·	-3	·
COc1ccc(C2=NN(C(=O)CSc3nc4ccccc4s3)C(c3ccc(F)cc3)C2)cc1 (centres undefined)	-7	6	-21	-3	-2	81*
CC(CCc1ccccc1)NC(=O)CN1CCN(c2ccccc2)CC1 (centres undefined)	1	-3	16	5	-6	-8
COc1ccc(/C=C2\CCOC2=O)cc1	-4	-25	-32	3	4	-11
Cc1cc(OCC(=O)N[C@@H](CSCc2ccccc2)C(=O)O)c2c(C)c(C)c(=O)oc2c1	·	5	3	·	-2	·
Cc1ccc(CNC(=O)c2ccc3c(=O)c(O)c(-c4ccc(C)cc4)[nH]c3c2)cc1	·	·	94*	·	·	·
O=C1NC(=O)C(CC(=O)N(Cc2cccs2)C2(C(=O)NC3CCCCC3)CCCCC2)N1 (centres undefined)	5	-22	16	88*	0	5
CCCCNC(=O)c1ccc(Cn2c(=S)[nH]c3c([nH]c4ccc(OC)cc43)c2=O)cc1	-1	-15	105*	7	-4	7
COc1ccc(S(=O)(=O)N2CCCC(C(=O)NCc3ccco3)C2)cc1OC (centres undefined)	·	11	17	·	3	·
Cc1ccnc(NC(=O)c2cc3ccccc3o2)c1	·	·	97*	·	·	·
COC(=O)C1=C(C)N(C)C(=S)NC1c1ccc(OC)cc1OC (centres undefined)	2	2	-11	7	-3	-10
Cc1ccccc1NC(=S)N(CCCN1CCCCC1)Cc1ccco1	0	13	13	5	-3	5
CCCCCCCCCCCCCCCCn1cc[n+](CC(C)=O)c1	68*	2	·	75*	2	20
OCc1ccc(O)c2ncccc12	67*	-7	66*	32*	-6	36
Cc1ccc(CC2SC(N=C(N)N)=NC2=O)cc1 (centres undefined)	·	-58	-17	·	2	·
O=C1/C(=C/Nc2ccc3c(c2)OCO3)CCc2ccccc21	4	-90	96*	2	0	-153
C/C(=N\NC(=O)c1ccc(Cl)c(Cl)c1)c1ccc(Br)s1	-3	21	91*	4	-8	52*
COC(=O)COc1cccc2c(=O)n(CC(=O)N3CCCCC3)ccc12	-2	-23	10	-1	-5	·
Cc1ccccc1C(=O)NC(CC(C)C)C(=O)Nc1cccc(S(=O)(=O)N(C)C)c1 (centres undefined)	11	-45	-7	42*	1	-2
Cc1cc(OCC(=O)NC(C)c2ccccc2)ccc1[N+](=O)[O-] (centres undefined)	0	-10	7	2	-1	-5
C(#Cc1ccccc1)CN1CCCCC1	-4	-4	-6	1	2	5
O=C(Nc1ccc(Cl)cc1)Nc1ccc(N2CCCC2)c(S(=O)(=O)Nc2ccccc2Cl)c1	53*	-25	35	37*	4	4

Bioassay records as filed in PubChem BioAssay.
